# Reference: the supplement of paper PMC6555819
# What was measured:
# Experiment in all cases: PBM binding z-score (relative to random genomic background probes); higher = stronger binding; sequences stand for … in GC…GCGATTGACAGCGTAGAATGAAGG
# [1] = tested on: PPARg:RXRa DBDmut IVT, anti-RXR (DBD mutation: RXRa K156A/R161A, NR concentration 270 nM, RXRa partner concentration 90 nM)
# In short: (§1)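 Each nuclear receptor dimer, without ligand, was incubated for 1 h on custom Agilent 4×180K protein-binding microarrays. Binding was detected with antibodies against each partner (one per run), and scanned fluorescence was regression-normalized. The binding z-scores are referenced to random human genomic background probes.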
# [2] = tested on: PPARg:RXRa IVT, anti-PPARg (NR concentration 270 nM, RXRa partner concentration 90 nM)
# In short: as §1
# [3] = tested on: PPARg DBDmut:RXRa IVT, anti-PPARg (DBD mutation: PPARg1 K132A/R137A, NR concentration 270 nM, RXRa partner concentration 90 nM)
# In short: as §1
# [4] = tested on: PPARg DBDmut IVT, anti-PPARg (DBD mutation: PPARg1 K132A/R137A, NR concentration 270 nM)
# In short: as §1
# [5] = tested on: PPARg homodimer (NR concentration 180 nM)
# In short: as §1
# [6] = tested on: PXR:RXRa (NR concentration 270 nM, RXRa partner concentration 90 nM)
# In short: as §1
# [7] = tested on: PXR homodimer (NR concentration 270 nM)
# In short: as §1
# [8] = tested on: RARa:RXR (NR concentration 270 nM, RXRa partner concentration 90 nM)
# In short: as §1
# [9] = tested on: RARa homodimer (NR concentration 270 nM)
# In short: as §1
# [10] = tested on: RARb:RXRa (NR concentration 270 nM, RXRa partner concentration 90 nM)
# In short: as §1
sequence,measurement,setting,value
TAGCCTAGGTCAGATCGGGCAAGTATACGCTATA,PBM binding z-score,[1],0.264
same,PBM binding z-score,[2],1.08
same,PBM binding z-score,[3],-0.209
same,PBM binding z-score,[4],-0.848
same,PBM binding z-score,[5],-0.0891
same,PBM binding z-score,[6],0.344
same,PBM binding z-score,[7],-0.431
same,PBM binding z-score,[8],1.06
same,PBM binding z-score,[9],-0.377
same,PBM binding z-score,[10],2.99
CGTCCAAGGTCAAGGTCCGTGAAAGAGACTCGAA,PBM binding z-score,[1],3.62
same,PBM binding z-score,[2],3.88
same,PBM binding z-score,[3],0.152
same,PBM binding z-score,[4],-0.702
same,PBM binding z-score,[5],2.49
same,PBM binding z-score,[6],3.69
same,PBM binding z-score,[7],0.711
same,PBM binding z-score,[8],4.47
same,PBM binding z-score,[9],0.5
same,PBM binding z-score,[10],5.29
CCAGACGGGTGAGAAGGTAACTCAGCCTCGATTA,PBM binding z-score,[1],0.114
same,PBM binding z-score,[2],0.156
same,PBM binding z-score,[3],-1.55
same,PBM binding z-score,[4],-1.37
same,PBM binding z-score,[5],0.298
same,PBM binding z-score,[6],-0.708
same,PBM binding z-score,[7],-0.553
same,PBM binding z-score,[8],-0.463
same,PBM binding z-score,[9],-0.518
same,PBM binding z-score,[10],-0.128
CGTCAAAGTTCAACTAAGGTAACGCAAAGCACGC,PBM binding z-score,[1],0.641
same,PBM binding z-score,[2],2.32
same,PBM binding z-score,[3],0.717
same,PBM binding z-score,[4],0.408
same,PBM binding z-score,[5],3.08
same,PBM binding z-score,[6],5.42
same,PBM binding z-score,[7],3.81
same,PBM binding z-score,[8],4.22
same,PBM binding z-score,[9],1.83
same,PBM binding z-score,[10],5.15
ATCGAAAGGTGGAAGGTGAGTATACCCACCCGAA,PBM binding z-score,[1],-0.723
same,PBM binding z-score,[2],0.561
same,PBM binding z-score,[3],0.498
same,PBM binding z-score,[4],0.266
same,PBM binding z-score,[5],0.464
same,PBM binding z-score,[6],0.15
same,PBM binding z-score,[7],-0.16
same,PBM binding z-score,[8],0.474
same,PBM binding z-score,[9],-0.403
same,PBM binding z-score,[10],0.83
CGTCAAAGTTCAAGGTAACGGAACAGAAAGCAGC,PBM binding z-score,[1],0.343
same,PBM binding z-score,[2],2.24
same,PBM binding z-score,[3],0.485
same,PBM binding z-score,[4],0.919
same,PBM binding z-score,[5],1.96
same,PBM binding z-score,[6],3.99
same,PBM binding z-score,[7],2.13
same,PBM binding z-score,[8],3.36
same,PBM binding z-score,[9],1.04
same,PBM binding z-score,[10],5.07
CCGACTGGGGCACAAAGGTTACCATACCATCCGG,PBM binding z-score,[1],3.32
same,PBM binding z-score,[2],4.48
same,PBM binding z-score,[3],-0.0878
same,PBM binding z-score,[4],-1.02
same,PBM binding z-score,[5],0.929
same,PBM binding z-score,[6],1.58
same,PBM binding z-score,[7],0.126
same,PBM binding z-score,[8],2.57
same,PBM binding z-score,[9],0.061
same,PBM binding z-score,[10],2.31
CCGACTGGGACATAAGGTTACCATAAGCCAGCCC,PBM binding z-score,[1],1.57
same,PBM binding z-score,[2],0.909
same,PBM binding z-score,[3],-1.05
same,PBM binding z-score,[4],-1.68
same,PBM binding z-score,[5],0.314
same,PBM binding z-score,[6],0.0588
same,PBM binding z-score,[7],-0.0723
same,PBM binding z-score,[8],0.922
same,PBM binding z-score,[9],-0.0116
same,PBM binding z-score,[10],1.05
TCTTGTAGATCAACAGGAGGTTCAGAAAGATCGA,PBM binding z-score,[1],1.5
same,PBM binding z-score,[2],0.779
same,PBM binding z-score,[3],0.136
same,PBM binding z-score,[4],0.251
same,PBM binding z-score,[5],-0.725
same,PBM binding z-score,[6],0.256
same,PBM binding z-score,[7],-0.264
same,PBM binding z-score,[8],0.00715
same,PBM binding z-score,[9],-0.572
same,PBM binding z-score,[10],0.0281
ACAGACAGGTGATCAAGGTAACTCAGGCTATCAT,PBM binding z-score,[1],0.0346
same,PBM binding z-score,[2],0.406
same,PBM binding z-score,[3],-0.281
same,PBM binding z-score,[4],0.238
same,PBM binding z-score,[5],0.161
same,PBM binding z-score,[6],-0.179
same,PBM binding z-score,[7],0.0426
same,PBM binding z-score,[8],0.35
same,PBM binding z-score,[9],0.298
same,PBM binding z-score,[10],0.165
CCTAGATGGTCAAGGTCACACACGCTATAGGTAC,PBM binding z-score,[1],1.66
same,PBM binding z-score,[2],3.08
same,PBM binding z-score,[3],1.08
same,PBM binding z-score,[4],0.88
same,PBM binding z-score,[5],3.58
same,PBM binding z-score,[6],4.21
same,PBM binding z-score,[7],2.09
same,PBM binding z-score,[8],4.57
same,PBM binding z-score,[9],2.52
same,PBM binding z-score,[10],4.29
GCTGATAGGTCAGGTTGGTCAGCTAACGGGTACG,PBM binding z-score,[1],1.74
same,PBM binding z-score,[2],1.49
same,PBM binding z-score,[3],-0.568
same,PBM binding z-score,[4],-0.567
same,PBM binding z-score,[5],1.32
same,PBM binding z-score,[6],1.25
same,PBM binding z-score,[7],-0.432
same,PBM binding z-score,[8],2.23
same,PBM binding z-score,[9],-0.0849
same,PBM binding z-score,[10],3.8
GATACAGGGTCAACGCCAGAGTACGCGTATTGAT,PBM binding z-score,[1],3.53
same,PBM binding z-score,[2],4.25
same,PBM binding z-score,[3],0.296
same,PBM binding z-score,[4],0.699
same,PBM binding z-score,[5],2.98
same,PBM binding z-score,[6],4.11
same,PBM binding z-score,[7],0.215
same,PBM binding z-score,[8],5.05
same,PBM binding z-score,[9],0.72
same,PBM binding z-score,[10],4.7
GGAACGACGGCAAGTTGATAGCAGAGTTTGATGG,PBM binding z-score,[1],-0.476
same,PBM binding z-score,[2],-0.312
same,PBM binding z-score,[3],-0.309
same,PBM binding z-score,[4],-0.721
same,PBM binding z-score,[5],-0.705
same,PBM binding z-score,[6],-0.547
same,PBM binding z-score,[7],0.0619
same,PBM binding z-score,[8],-0.23
same,PBM binding z-score,[9],-0.783
same,PBM binding z-score,[10],-0.715
CCTAGCAGGCCAGGGTCACTGAAGCATTTCGCTT,PBM binding z-score,[1],0.0332
same,PBM binding z-score,[2],1.16
same,PBM binding z-score,[3],-1.43
same,PBM binding z-score,[4],-1.48
same,PBM binding z-score,[5],1.08
same,PBM binding z-score,[6],3.04
same,PBM binding z-score,[7],-0.468
same,PBM binding z-score,[8],3.83
same,PBM binding z-score,[9],-0.64
same,PBM binding z-score,[10],2.55
TCATATAGGTAAGTGCTAGGTGAAAGTCCGATCT,PBM binding z-score,[1],3.42
same,PBM binding z-score,[2],2.48
same,PBM binding z-score,[3],0.55
same,PBM binding z-score,[4],0.697
same,PBM binding z-score,[5],0.802
same,PBM binding z-score,[6],0.193
same,PBM binding z-score,[7],0.147
same,PBM binding z-score,[8],0.223
same,PBM binding z-score,[9],1.04
same,PBM binding z-score,[10],0.4
ATCTCTAGTTAAAGATAGTTCAGTGAATGCAAAT,PBM binding z-score,[1],-0.115
same,PBM binding z-score,[2],0.245
same,PBM binding z-score,[3],0.633
same,PBM binding z-score,[4],1.63
same,PBM binding z-score,[5],0.523
same,PBM binding z-score,[6],0.98
same,PBM binding z-score,[7],1.18
same,PBM binding z-score,[8],1.1
same,PBM binding z-score,[9],1.54
same,PBM binding z-score,[10],0.647
ATCTCTAGGTAAAGTACAGTGAAAGATCGATAGA,PBM binding z-score,[1],2.11
same,PBM binding z-score,[2],2.03
same,PBM binding z-score,[3],1.17
same,PBM binding z-score,[4],1.25
same,PBM binding z-score,[5],1.14
same,PBM binding z-score,[6],0.119
same,PBM binding z-score,[7],0.479
same,PBM binding z-score,[8],0.369
same,PBM binding z-score,[9],1.59
same,PBM binding z-score,[10],0.586
GCTTGTACATCAAGGTTAAGAAAGACTAAGCTAA,PBM binding z-score,[1],-0.0633
same,PBM binding z-score,[2],0.772
same,PBM binding z-score,[3],0.219
same,PBM binding z-score,[4],-0.0385
same,PBM binding z-score,[5],0.116
same,PBM binding z-score,[6],0.266
same,PBM binding z-score,[7],-0.152
same,PBM binding z-score,[8],0.856
same,PBM binding z-score,[9],0.262
same,PBM binding z-score,[10],0.882
ATATGTAGGTTACATCCCGGTCATTCAGGCTATG,PBM binding z-score,[1],7.52
same,PBM binding z-score,[2],7.38
same,PBM binding z-score,[3],2.01
same,PBM binding z-score,[4],2.46
same,PBM binding z-score,[5],1.78
same,PBM binding z-score,[6],1.39
same,PBM binding z-score,[7],0.762
same,PBM binding z-score,[8],1.6
same,PBM binding z-score,[9],0.487
same,PBM binding z-score,[10],1.99
ACTCGGAGGACAAAGGACAGAGCTACGCCAGTGA,PBM binding z-score,[1],-0.0501
same,PBM binding z-score,[2],-0.429
same,PBM binding z-score,[3],-0.346
same,PBM binding z-score,[4],-1.22
same,PBM binding z-score,[5],-0.327
same,PBM binding z-score,[6],-0.688
same,PBM binding z-score,[7],-0.112
same,PBM binding z-score,[8],-0.495
same,PBM binding z-score,[9],-0.7
same,PBM binding z-score,[10],1.62
ATATGTAGCTTATCGGGTCATTCAGTTTGCGCAT,PBM binding z-score,[1],1.01
same,PBM binding z-score,[2],1.81
same,PBM binding z-score,[3],1.36
same,PBM binding z-score,[4],1.64
same,PBM binding z-score,[5],1.05
same,PBM binding z-score,[6],3.2
same,PBM binding z-score,[7],8.3
same,PBM binding z-score,[8],2.8
same,PBM binding z-score,[9],0.765
same,PBM binding z-score,[10],1.72
TGAATGAGGTTAAAGAACAGGGAACGTGGCGTCG,PBM binding z-score,[1],1.89
same,PBM binding z-score,[2],2.33
same,PBM binding z-score,[3],0.69
same,PBM binding z-score,[4],0.463
same,PBM binding z-score,[5],0.725
same,PBM binding z-score,[6],1.13
same,PBM binding z-score,[7],0.0217
same,PBM binding z-score,[8],1.52
same,PBM binding z-score,[9],0.262
same,PBM binding z-score,[10],1.95
